# Rows were chosen to be rich in hits. Some 4.7% of all compounds tested hit in one or more screens of this group.
# TRHR ag: qHTS for Small Molecule Agonists and Allosteric Enhancers of Human TRH Receptor: Primary Screen for Agonists. Thyrotropin-releasing hormone receptor (Homo sapiens), P34981. TRHR cells, calcium flux fluo-8, FDSS agonist mode. activation, % at 2 µM. hit rate 0.18% among 360,000. AID 493084, 2011; note: 0% is about no effect
#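 Fluo-8-loaded TRHR cells; 10 s baseline, compound added, kinetic Ca2+ fluorescence read 1/s, agonist mode.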
# TRHR PAM: qHTS for Small Molecule Agonists and Allosteric Enhancers of Human TRH Receptor: Primary Screen for Enhancers; TRHR cells, fluo-8 calcium fluorescence, EC20 TRH enhancement; hit rate 0.66% among 360,000; AID 493056, 2011; Thyrotropin-releasing hormone receptor (Homo sapiens), P34981; enhancement, % at 2 µM; in the data active = enhancement above about 30%; note: 0% is about no effect
#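 Enhancer read-out: after compound pinning and an initial kinetic agonist-mode read, an EC20 of TRH (10 nM final) was injected and fluo-8 calcium signal (Ex 480/Em 530) followed at 1 s/cycle for 100 cycles in TRHR-expressing cells.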
# D1 PAM: Potentiators of Human D1 Dopamine Receptor: qHTS. AID 504651, 2011. hit rate 0.036% among 360,000. HEK293 TREx D1 cells, calcium flux, dopamine EC20 potentiation. D(1A) dopamine receptor (Homo sapiens), P21728. potentiation, % at 10 µM; in the data active = potentiation above about 30%; note: 0% is about no effect
# Target sequence (P21728 whole entry, looked up): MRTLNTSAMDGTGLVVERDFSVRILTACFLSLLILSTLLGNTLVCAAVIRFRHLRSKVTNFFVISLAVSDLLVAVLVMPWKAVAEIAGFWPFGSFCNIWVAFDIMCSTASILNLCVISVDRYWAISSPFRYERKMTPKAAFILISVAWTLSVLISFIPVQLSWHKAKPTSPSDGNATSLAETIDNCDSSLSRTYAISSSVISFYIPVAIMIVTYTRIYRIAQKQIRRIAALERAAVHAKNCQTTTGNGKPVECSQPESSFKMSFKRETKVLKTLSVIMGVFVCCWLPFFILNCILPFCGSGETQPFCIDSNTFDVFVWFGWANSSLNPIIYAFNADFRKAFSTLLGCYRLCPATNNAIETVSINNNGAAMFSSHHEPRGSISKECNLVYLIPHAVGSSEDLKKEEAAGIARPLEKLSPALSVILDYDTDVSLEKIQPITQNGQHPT
# D1 ag: Allosteric Agonists of the Human D1 Dopamine Receptor: qHTS | HEK293 T-REx D1 cells, calcium flux, agonist mode | activation, % at 2 µM | hit rate 1% among 360,000; note: 0% is about no effect
#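 Inducible HEK293 T-REx D1 cells, force-coupled to calcium signalling, were plated at 4000 cells/well with tetracycline and held overnight at 30 C. After no-wash calcium dye loading, compound-evoked calcium rise over 180 s flagged agonists.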
# D1 antag: Antagonist of Human D 1 Dopamine Receptor: qHTS | HEK293 TREx D1 cells, calcium flux, dopamine EC80; hits give low values | activity change, negative = inhibition, % at 10 µM | hit rate 3.2% among 360,000; in the data active = activity change below about -30%; note: % is set by controls: 0 for no effect and ±100 for the full control effect
#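 Tetracycline-induced HEK293 T-REx cells with force-coupled D1 receptor were loaded with a no-wash calcium dye. Compound was added after a 10 s baseline and read kinetically for 180 s; EC80 dopamine was then added and calcium flux followed another 180 s.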
# * hit, by the source's call; . = no result shown; ! = a repeat was not active. Cut-off read from the data, not from the text of the source, unless noted: active = activation above about 30%; inactive = the rest.
SMILES,TRHR ag,TRHR PAM,D1 PAM,D1 ag,D1 antag
COc1ccc(Cn2ncc3c4sc(C)cc4n(C)c3c2=O)cc1,-2,5,5,2,-10
Cc1ccc(NC(=O)C2CSC3(C)CCC(=O)N23)cc1S(=O)(=O)N1CCOCC1 (stereo not given),0,9,.,7,2
O=C1c2ccccc2C(=O)N1CCCCSc1nnnn1-c1ccccc1,0,14,0,71*,-30*
Cc1ccc2nc(CCc3nc4ccc(C)cc4o3)oc2c1,0,-1,-1,6,4
COc1cc2ccccc2cc1C(=O)Nc1ccc(N2CCN(C)CC2)cc1,1,2,-8,9,-61*
COc1cc(OC)c(OC)cc1CNc1sc2c(c1C(=O)Nc1ccccc1OC)CCC2,0,-5,-5,0,-20
Cc1ccc(NC(=O)CSc2nccn2C2CCCC2)cc1,-1,-4,-2,2,1
COc1ccc(CN2C(=NC(=O)C3CC3)SC3CS(=O)(=O)CC32)cc1OC (stereo not given),1,3,-6,2,-31*
COC(=O)c1c(-c2cccnc2)csc1NC(=O)c1ccc2c(c1)OCO2,1,-5,8,7,8
COc1ccc(S(=O)(=O)c2cnc(SCC(=O)Nc3cc(F)ccc3C)[nH]c2=O)cc1Cl,0,12,0,-2,5
Cc1cccc(C(=O)N/N=C/c2ccncc2)c1,0,2,-8,0,-37*
COc1cc(/C=N/N2C(=O)CSC2=S)ccc1O,6,1,-1,15,2
CC(Oc1ccc(-c2ccccc2)cc1)C(=O)N/N=C/c1cccnc1 (stereo not given),0,-3,-8,9,-36*
Cc1cc(OCC(O)CNC(C)c2ccccc2)ccc1C(C)C (stereo not given),3,10,0,30*,48
Cc1ccccc1OCC(=O)Nc1ccncc1,-1,2,-4,12,-18
CC(C)(C)CC(=O)NCC(c1ccc2c(c1)OCO2)N1CCN(c2ccccc2)CC1 (stereo not given),1,-19,-2,0,8
COc1ccc(CN(C(=O)c2snc(C(N)=O)c2N)C(C(=O)NC2CCCC2)c2cc(OC)ccc2OC)cc1 (stereo not given),-1,34*,3,9,2
COC(=O)C1=NN(C(=O)c2cccc(Br)c2)C(O)(c2ccc(Cl)cc2)C1 (stereo not given),16,2,1,106*,-9
CN(C)C(=O)CSc1nnc(CCCCCNC(=O)OC(C)(C)C)o1,0,1,-2,4,-9
COc1ccc(Nc2c(-c3ccc(OC)cc3)nc3cnccn23)cc1,-1,34*,-3,-1,4
Cc1c(NC(=O)c2ccccc2F)cccc1-c1nc2cccnc2s1,-1,11,-2,-1,-80*
CCCc1cc(C(=O)Nc2ccc(C(=O)c3ccccc3)cc2)n(C)n1,3,-9,-12,14,-32*
Cc1ccc(CN(C(=O)COc2cccc([N+](=O)[O-])c2)c2ccccn2)o1,0,18,-1,-3,1
Cc1cccc(NC(=O)c2oc3ccccc3c2NC(=O)Cc2coc3cc(C)cc(C)c23)c1,0,-5,0,3,-8
CCOC(=O)N1CCN(S(=O)(=O)N2CCCC(C(=O)NCCc3ccc(Cl)cc3)C2)CC1 (stereo not given),0,-2,-3,5,-41*
SMILES,TRHR ag,TRHR PAM,D1 PAM,D1 ag,D1 antag
Cc1cccnc1N(C(=O)Nc1cccc(Cl)c1)C1=NCC(C)(C)S1,0,-4,-2,1,-31*
CCC1CCCCN1C(=O)CCS(=O)(=O)c1cc2c(cc1C)NC(=O)CO2 (stereo not given),0,-4,-4,-1,5
O=C(NCc1ccccn1)c1n[nH]c2ccccc12,0,39*,0,2,0
Cc1ccc(Nc2cc(C)nc(NCc3ccccc3)n2)cc1,6,32*,-11,53*,19
Cc1cc(C)cc(NC(=O)C(CC(C)C)NC(=O)C2CCCCC2)c1 (stereo not given),0,1,0,2,1
Cc1ccc(S(=O)(=O)CCC(=O)c2cccc([N+](=O)[O-])c2)cc1,-1,-3,-12,4,-32*
O=C(O)c1ccc(Cl)c(NCc2cccs2)c1,0,32*,-2,0,5
CC(=O)c1ccc(NC(=O)/C=C/c2ccc(C)cc2)cc1,0,-3,-5,4,-9
CC1S/C(=N/N=C/c2ccco2)N(Cc2ccccc2)C1=O (stereo not given),0,3,-7,5,-40*
COc1ccc(/C(N)=N/OC(=O)CCc2ccccc2)cc1OC,-1,-6,-5,-1,-31*
O=C(O)C1CC(=O)N(Cc2ccccc2)C1 (stereo not given),2,5,-12,1,-22
Cc1noc(/C=C/N(C)C)c1S(=O)(=O)N1CCC(C(=O)Nc2ccc(Cl)cc2)CC1,0,-5,-5,4,-45*
Cc1cc(OCC(=O)Nc2cccc(S(=O)(=O)N3CCCC3)c2)ccc1Cl,1,0,2,23,-30*
Cc1ccc(NC(=O)c2ccc3[nH]c(=O)c(=O)[nH]c3c2)nc1,1,-2,-2,2,13
O=C(NCc1ccc2c(c1)OCO2)C(=O)NCC1CCCO1 (stereo not given),0,0,1,1,-9
N#CN1CCC(NC(=O)c2cccc(F)c2)CC1,1,-10,-3,2,8
NS(=O)(=O)c1ccc(CCNCc2cc(Br)ccc2OCc2ccccc2F)cc1,0,9,-3,25,-31*
COc1ccc(NC(=S)N2CCN(Cc3ccccc3)CC2)cc1,0,33*,-6,9,2
Cc1ccc(NC(=O)CCNS(=O)(=O)c2ccccc2F)cc1S(=O)(=O)N1CCOCC1,-1,-5,-3,1,-59*
O=C(CCc1nc2cccnc2n1Cc1ccccc1)NCc1cccc(Cl)c1,-2,-5,-1,1,2
Cc1ccc(S(=O)(=O)NC(C)C(=O)OCC(=O)N(C)c2ccccc2)cc1 (stereo not given),0,6,-10,0,-31*

# Source: PubChem BioAssay
